Bioassay records from PubChem BioAssay.
TDP1 cell noCPT – qHTS for Inhibitors of human tyrosyl-DNA phosphodiesterase 1 (TDP1): qHTS in cells in absence of CPT. DT40 Tdp1-/- hTDP1 cells, no CPT, ATP luminescence, 48 h. Potency, µM (top dose mostly 46.2 µM), for the others: top-dose activity change, negative = growth inhibition, usual class: inhibitors. AID 686978, 2013. 15% of 420,000 active; note: potency is the fitted concentration of half-maximal effect; % is set by controls: 0 for no effect and ±100 for the full control effect; nearly all actives have a fitted effect of over 55% in size
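Cells were dispensed at 400 per well, compounds added by pin tool, plates incubated ≥48 hr at 37 °C, then CellTiter-Glo added for 30 min at room temperature before luminescence reading. Line: DT40 Tdp1-/- complemented with hTDP1; camptothecin omitted.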
IL1B secr inh – inhibitors of inflammasome signaling (IL-1 beta secretion); THP-1 LPS/ATP IL-1B secretion, AlphaLISA, 16 h; active compounds read low; 4.7% of 360,000 active; AID 743279; activity change, % at 57.5 µM; in the data active = activity change below about -50%; inconclusive = mostly about -30% to -49%; note: % is set by controls: 0 for no effect and ±100 for the full control effect
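Secreted IL-1B measured by AlphaLISA bead assay after 16 h compound exposure of THP-1 cells; compounds (final up to 57.5 uM) added 1 h before LPS (250 ng/mL) and ATP (1.25 mM) stimulation; lower signal means less secretion.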
TDP1 cell CPT – growth inhibition of DT40 Tdp1-/-;hTDP1 cells with camptothecin (screen for TDP1 inhibitors); chicken DT40 Tdp1-/-;hTDP1 cells + 20 nM CPT, ATP luminescence, 48 h; Potency, µM (titrated, usually from 46.2 µM), inactives show at the top dose activity change, negative = growth inhibition, hits mostly inhibitors; 12% of 420,000 active; note: potency is the fitted concentration of half-maximal effect; % is set by controls: 0 for no effect and ±100 for the full control effect; nearly all actives have a fitted effect of over 55% in size
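Chicken DT40 Tdp1-/- cells stably complemented with human TDP1 were seeded at 400 cells/well in medium containing 20 nM camptothecin, exposed to pin-transferred compounds, and grown at 37 °C for at least 48 hr. Viability was read as ATP luminescence.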
TGFb inhibitor – inhibitors of TGF-b signaling; HepG2 CAGA-GFP TGF-b/SMAD3 reporter, GFP fluorescence, 18 h; TGF-beta stimulated, 500 pg/mL final; Potency, µM (top dose mostly 46.1 µM), for the others: at the top dose activity, negative = inhibition, usual class: inhibitors; 1.2% of 410,000 active; note: potency is the fitted concentration of half-maximal effect; % is set by controls: 0 for no effect and ±100 for the full control effect; nearly all actives have a fitted effect of over 65% in size
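Read-out: total well GFP (ex488/em500-530) summed from mean per-cell fluorescence. Cells: HEPG2 CAGA-GFP, 1% FBS DMEM, 18 h at 37 degrees C with 500 pg/mL final TGF-beta. Unstimulated wells served as the full-inhibition control; stimulated DMSO wells = 0%.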
HepG2 viability – kills HepG2 cells in TGF-b inhibitor counter-screen; 0.76% of 410,000 active; HepG2 CAGA-GFP viability, ATP luminescence, 18 h; Potency, µM (doses to about 46.1 µM), for the others: top-dose activity change, negative = cytotoxicity, hits mostly cytotoxic; note: potency is the fitted concentration of half-maximal effect
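HepG2 CAGA-GFP cells (1000/well, DMEM with 1% FBS) received compound, then TGF-beta at 500 pg/mL final, and were incubated 18 hours at 37 degrees C. Viability was read by CellTiter-Glo luminescence. Media-only wells were set as complete cell-killing and DMSO as no toxicity.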
TDP1 inh – blocks human tyrosyl-DNA phosphodiesterase 1. Q9NUW8. recombinant TDP1, AlphaScreen DNA substrate cleavage. Potency, µM (top dose mostly 130 µM), for the others: top-dose activity change, negative = inhibition, usual class: inhibitors. 0.28% of 350,000 active; note: potency is the fitted concentration of half-maximal effect; % is set by controls: 0 for no effect and ±100 for the full control effect; nearly all actives have a fitted effect of over 40% in size
Target sequence (Q9NUW8 whole entry, looked up): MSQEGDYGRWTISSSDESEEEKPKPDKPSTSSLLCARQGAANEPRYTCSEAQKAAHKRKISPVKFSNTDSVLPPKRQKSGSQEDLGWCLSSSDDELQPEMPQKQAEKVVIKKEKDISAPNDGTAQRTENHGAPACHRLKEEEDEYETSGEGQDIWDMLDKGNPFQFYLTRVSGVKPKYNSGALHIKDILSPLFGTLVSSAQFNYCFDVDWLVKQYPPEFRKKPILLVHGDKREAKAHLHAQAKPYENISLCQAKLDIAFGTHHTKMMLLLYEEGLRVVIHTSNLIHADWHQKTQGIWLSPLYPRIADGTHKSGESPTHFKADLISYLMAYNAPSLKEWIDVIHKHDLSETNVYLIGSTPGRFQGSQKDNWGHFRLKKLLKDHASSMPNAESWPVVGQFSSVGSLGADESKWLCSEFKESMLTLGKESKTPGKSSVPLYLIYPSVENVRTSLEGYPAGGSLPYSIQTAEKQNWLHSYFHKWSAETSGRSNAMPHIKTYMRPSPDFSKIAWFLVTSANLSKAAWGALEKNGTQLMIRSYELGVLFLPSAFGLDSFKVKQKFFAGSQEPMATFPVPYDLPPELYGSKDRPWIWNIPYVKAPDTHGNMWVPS
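Compounds were preincubated with Tdp1 (1 nM final) for 15 min at room temperature before substrate (15 nM final) started a 5 min reaction; beads (10 ug/ml final) were then added for 10 min before AlphaScreen detection.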
Starred values were filed as active, the others as inactive; ? = inconclusive; . = not tested or not shown; [ ] = dose if it differs, or a comment. Shown are actives, neighbours in structure and some others; about 19% of the full set was active somewhere. Unless noted, calls come from the whole dose curve; as a rule, active = well fitted curve in the direction sought with a large enough effect; inconclusive = small, poorly fitted or top-dose-only effect, or another doubt; inactive = no such curve, though single readings can be large; an effect the other way counts as inactive or inconclusive.

SMILES	TDP1 cell noCPT	IL1B secr inh	TDP1 cell CPT	TGFb inhibitor	HepG2 viability	TDP1 inh
O=C1c2ccccc2CN2C(=O)c3ccccc3CN12	-9.4%	0.0	-14.8%	8.3%	1.3%	3.0%
CCCCNC(=O)C[C@@H]1C[C@@]2(C(=O)OCC)CCCC=C2N(Cc2ccc(Cl)cc2Cl)C1=O	-92.2%	?	20.6µM*	.	.	.
COc1ccc(/C=C(\NC(=O)c2ccc(C)cc2)C(=O)Nc2ccc(C(=O)O)cc2)cc1	0.7%	-23.4	3.3%	-1.1%	-4.6%	.
COc1cc(/C=c2\s/c(=C(/C#N)C(=O)N3CCCC3)n(-c3ccccc3)c2=O)ccc1O	9.2µM*	4.7	?	-9.2%	-4.0%	3.0%
CCN(N=O)c1ccc(/C=C2\C=Cc3ccccc32)cc1	-25.7%	.	3.7%	-4.0%	3.7%	.
O=C(NCc1cccnc1)c1ccc(NC(=O)c2ccc(Br)cc2)cc1	14.6µM*	53.3	9.2µM*	-10.0%	-20.3%	-13.3%
Cc1ccc(-c2cc(-c3ccc4c(c3)NC(=O)CO4)nc3c2COc2ccccc2-3)cc1	4.11µM*	.	5.17µM*	13.3%	4.1%	1.9%
COc1ccc(NC(=O)C(CC(=O)O)C(C)c2ccccc2)cc1 (configuration not stated)	?	45.3	16.4µM*	2.6%	9.8%	0.0%
O=c1c2oc3ccccc3c2n(Cc2cccc(F)c2)c(=O)n1Cc1ccc2c(c1)OCO2	?	.	-28.9%	4.1%	-21.7%	-2.6%
CC(=O)Nc1cccc(S(=O)(=O)N2CCCN(S(=O)(=O)c3ccc4c(c3)OCCO4)CC2)c1	.	.	.	.	.	1.0%
Cc1cc(N/N=C\c2ccccc2)nc(-c2ccccc2O)n1	?	?	?	?	-21.5%	1.4%
CCCCCn1c(=N)n(CC(O)COc2cccc(C)c2)c2ccccc21 (configuration not stated)	2.06µM*	.	2.91µM*	?	-107.3%	-1.1%
O=C(NCc1ccc(F)cc1)c1ccc(CS(=O)(=O)c2ccc(Br)cc2)o1	10.3µM*	?	?	?	-2.3%	.
COC(=O)c1ccc2nc(-c3cccc(Cl)c3)c(Cc3ccccc3OC)n2c1	23.1µM*	20.4	16.4µM*	?	-25.0%	.
Fc1ccccc1-c1nc2ccccc2[nH]1	-20.5%	-1.5	-6.0%	0.3%	-22.0%	6.2%
O=c1cc[nH]c2ccc(Cl)cc12	-16.7%	23.3	-14.9%	-6.5%	0.0%	0.0%
CC(=O)N[C@H]1[C@H]([C@H](O)[C@H](O)CO)O[C@](O)(C(=O)O)C[C@@H]1O	8.8%	-8.4	-1.8%	-6.6%	-7.3%	.
COc1ccccc1-c1nnc(N)s1	-1.8%	-9.7	3.6%	5.1%	18.6%	3.6%
Cc1ccc(C(=O)Nc2ccc3oc(-c4ccccc4C)nc3c2)cc1	?	.	?	1.9%	-23.7%	-1.6%
Nc1[nH]nc2ncc3cc4ccccc4nc3c12	9.2µM*	-94.9*	18.4µM*	?	7.1%	0.0%
O=c1ccc(/C=C/c2ccccc2)nn1Cc1ccccc1	-27.0%	-19.8	-21.1%	16.6%	0.3%	-3.0%
O=C(NC1CCN(Cc2ccccc2)CC1)c1cn(-c2ccccc2)nc1-c1cccnc1	-25.4%	-90.6*	-29.3%	-1.6%	-1.7%	1.4%[0.505 µM]
COC(=O)c1cc(NS(=O)(=O)c2ccc(N3CCOCC3)c(N)c2)cc(C(=O)OC)c1	-7.8%	-54.1*	-2.2%	-15.6%	-7.3%	0.0%
CC(=O)O[C@]1(C(C)=O)CC[C@H]2C3C=C(Cl)C4=CC(=O)[C@@H]5C[C@H]5[C@]4(C)C3CC[C@@]21C (some centres not stated)	.	.	.	.	.	10.9%[56.1 µM]
COc1cccc(-c2cn3c(n2)sc2cc(C(=O)NCCc4ccccc4)ccc23)c1	7.31µM*	.	7.31µM*	-6.9%	-40.1%	6.5%
